Shown are actives, neighbours in structure and some others; about 3.8% of the full set was active somewhere.
TGFb inhibitor: inhibitors of TGF-b signaling; HepG2 CAGA-GFP TGF-b/SMAD3 reporter, GFP fluorescence, 18 h; TGF-beta stimulated, 500 pg/mL final; Potency, µM (top dose mostly 46.1 µM), without a hit: top-dose activity, negative = inhibition, most hits filed as inhibitors; 1.2% of 410,000 active; AID 588855; note: % is set by controls: 0 for no effect and ±100 for the full control effect; nearly all actives have a fitted effect of over 65% in size
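HEPG2 CAGA-GFP cells (1000/well, DMEM with 1% FBS) were pre-incubated 2 h at 37 degrees C, given compound by pin tool, then stimulated with TGF-beta at 500 pg/mL final for 18 h before per-cell GFP fluorescence imaging.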
HT1080 IDH1KD tx: kills HT-1080 cells with IDH1 knockdown; 2% of 360,000 active; Potency, µM (top dose mostly 46.1 µM), for the others: top-dose activity, negative = toxicity, actives largely listed as cytotoxic; HT-1080 IDH1 knockdown viability, ATP luminescence, 48 h; AID 686971;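 note: 0% = DMSO wells and -100% = cell-free medium wells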
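After a 2 h attachment period, IDH1KD HT-1080 cells took pin-transferred compound for 48 h at 37 °C; ATP-based luminescence after 10 min room-temperature reagent incubation reported viability.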
ATXN viability: reduces viability in counter-screen for ATXN expression inhibitors; S2 cells (HEK-293 line with an ATXN2-luciferase reporter) viability, CellTiter-Fluor protease fluorescence, 24 h; Potency, µM (top dose mostly 56.7 µM), hits mostly cytotoxic; 0.49% of 400,000 active; note: nearly all actives have a fitted effect of over 40% in size
ATXN2 expr inh: reduces ATXN2 reporter expression in HEK-293 cells; HEK-293 ATXN2-luciferase reporter, luminescence, 24 h; Potency, µM (titrated, usually from 57 µM), inactives show at the top dose activity change, negative = inhibition, hits mostly inhibitors; 0.72% of 360,000 active; AID 1745845; note: % is set by controls: 0 for no effect and ±100 for the full control effect; nearly all actives have a fitted effect of over 55% in size
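ATXN2-luciferase reporter cells (luciferase flanked by upstream and downstream ATXN2 gene portions) were treated 24 h at 37 °C with compounds at up to 57 uM. SteadyGlo luminescence gave expression; GF-AFC fluorescence gave viability.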
HepG2 viability: counter-screen for TGF-b inhibitors: cytotoxicity in HepG2 cells | HepG2 CAGA-GFP viability, ATP luminescence, 18 h | Potency, µM (series often up to 46.1 µM), for inactives: top-dose activity change, negative = cytotoxicity, hits mostly cytotoxic | 0.76% of 410,000 active | AID 588856
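CellTiter-Glo luminescence gave cytotoxicity after 18 hours at 37 degrees C. The cells were HepG2 CAGA-GFP in 1% FBS DMEM, stimulated with 500 pg/mL TGF-beta after compound addition. %Activity was normalised to no-cell wells (complete cell-killing) and DMSO (no toxicity), and curves were fitted and classified.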
HT1080-NT tox: kills 2HG-producing HT-1080-NT fibrosarcoma cells | 1.6% of 360,000 active | Potency, µM (titrated, usually from 46.1 µM), inactives show at the top dose activity, negative = less viability, usual class: cytotoxic | HT-1080-NT fibrosarcoma viability, CellTiter-Glo ATP luminescence, 48 h | AID 686970;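 note: NT is the 2HG producing partner of a matched IDH1 knockdown line; 0% = DMSO-treated cells and -100% = media-only wells without cells; nearly all actives have a fitted effect of over 55% in size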
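HT-1080-NT fibrosarcoma cells (2HG-overproducing), 750 cells/well in RPMI with 5% FBS, dosed after 2 h and incubated 48 h at 37C. CellTiter-Glo luminescence normalized to DMSO and no-cell wells; concentration-response curves fitted and classed.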
* hit, by the source's call; i = inactive; ? = inconclusive; · = no result shown; ! = repeats disagree. Calls come from the whole dose curve; as a rule, active = well fitted curve in the direction sought with a large enough effect; inconclusive = small, poorly fitted or top-dose-only effect, or another doubt; inactive = no such curve, though single readings can be large; an effect the other way counts as inactive or inconclusive. Potency is the fitted concentration of half-maximal effect.

SMILES	TGFb inhibitor	HT1080 IDH1KD tx	ATXN viability	ATXN2 expr inh	HepG2 viability	HT1080-NT tox
CCCCCCCC/C=C/C(=O)O	·	·	i	11.0%	·	·
CC(C)(C)OC(=O)N1CCC(c2c(C(=O)NCc3ccc4c(c3)OCO4)cnn2-c2ccc(F)cc2F)CC1	12.6µM*	·	·	·	-19.5%	·
O=C(NCCc1ccccc1F)c1ccc2c(c1)OCCO2	6.3%	-18.4%	?	0.562µM*	-18.4%	-14.3%
O=C(CNS(=O)(=O)Cc1ccccc1)NNc1ccccc1	-3.3%	4.11µM*	?	-32.3%	0.9%	?
Cn1c(NCc2ccccc2)nc2cc(-c3ccccc3)sc2c1=O	-5.4%	2.0%	i	14.9%	-8.5%	9.4%
O=C(CSc1nnc(CNC(=O)C23CC4CC(CC(C4)C2)C3)n1-c1ccc(F)cc1)Nc1ccc(F)cc1	?	-23.7%	i	0.0%	-15.0%	-15.6%
Cc1oc(-c2cccc(Cl)c2)nc1Cn1c(SCc2ccccc2F)nc2ccncc21	?	·	i	3.7%	-13.0%	·
CN(C)CCNc1ccc2ncn3c4ccc(O)cc4c(=O)c1c23	?	20.6µM*	i	3.98µM*	1.2%	?
O=CC(=O)c1ccc(Cl)cc1	-28.2%	·	·	·	-29.4%	·
Cc1cc(NC(=O)CCCSc2nc(-c3ccco3)cc(C(F)(F)F)n2)no1	-10.4%	2.1%	i	-20.4%	-6.0%	12.8%
CC[C@H](C)[C@@H]1NC(=O)[C@@H](CC(C)C)NC(=O)[C@H](C(C)C)NC(=O)[C@H]2CSSC[C@H](NC1=O)C(=O)N2	1.26µM*	0.517µM*	?	0.794µM*	1.12µM*	0.461µM*
COc1ccc(OC)c(NC(=O)C2CCCN(S(=O)(=O)c3cccc4nsnc34)C2)c1 (stereo unspecified)	-8.7%	?	i	-8.3%	12.6µM*	-5.6%
CCN(C(=O)C1CCCN(c2ncnc3onc(-c4ccc(F)cc4)c23)C1)c1ccccc1 (stereo unspecified)	2.6%	·	·	·	7.1%	·
CCc1nc2ccc(C(=O)NC3CCN(Cc4ccccc4)CC3)cn2c1N(C)Cc1cc2ccccc2s1	?	?	?	?	-110.9%	16.4µM*
Cc1sc2ccccc2[n+]1CCC[n+]1c(C)sc2ccccc21	11.2µM*	·	·	·	-38.4%	·
CCOC(=O)c1cc(CC)sc1NC(=O)C1CC(=O)NN1Cc1ccccc1 (stereo unspecified)	?	20.6µM*	i	-35.7%	-63.3%	?
CCCCNC(=S)N/N=C/C1=CCC2CC1C2(C)C (stereo unspecified)	11.2µM*	-10.4%	i	2.0%	1.7%	-4.3%
N#CNC(=Nc1cccc(F)c1)SCc1ccccc1	-14.8%	-6.1%	i	·	-48.9%	0.2%
Cc1ccc(C)c(N2CCN(C(=O)c3cn(CC(C)C)c(=O)c4c3c3ccccc3n4C)CC2)c1	-0.1%	·	i	1.1%	-0.2%	·
CCc1nnc(NC(=O)C2CCCN(C(=O)c3ccoc3)C2)s1 (stereo unspecified)	16.7%	·	·	·	22.4%	·
O=S(=O)(NCc1csc(-c2cccs2)n1)c1cccc(C(F)(F)F)c1	15.8µM*	-1.8%	·	15.8%	-96.8%	-0.5%
Cc1oc(-c2cccc(Cl)c2)nc1CN1CCC(C(=O)NCCc2ccc(Cl)cc2)CC1	-0.7%	·	i	1.5%	-15.6%	·
Nc1c(C(=O)Nc2nc3ccccc3s2)sc2nc(-c3cccs3)ccc12	208.0%	18.4µM*	i	?	6.31µM*	?
CCc1ccc(NC(=O)CSc2nnc(-c3ccccc3)n2CC)cc1	-0.2%	·	·	·	2.5%	·
O=C(CCCl)Nc1nnc(SCC(=O)NC2CCCC2)s1	?	29.1µM*	i	18.8%	-154.4%	14.6µM*
SMILES	TGFb inhibitor	HT1080 IDH1KD tx	ATXN viability	ATXN2 expr inh	HepG2 viability	HT1080-NT tox
Cc1ccc(C(=O)c2oc3ccccc3c2NC(=O)c2cc(-c3ccc(Cl)cc3)on2)cc1	7.6%	·	i	1.7%	-16.9%	·
CCOC(=O)c1c(O)c2cc(Cl)ccc2n(CC)c1=O	-1.5%	8.1%	i	-3.7%	-17.5%	5.6%
O=[N+]([O-])c1ccc(N=Nc2ncc[nH]2)cc1	-11.4%	6.51µM*	1.26µM*	·	-13.9%	18.4µM*
Cc1nc(CC(=O)Nc2cccc(C)c2C)cs1	-1.7%	·	·	·	-1.8%	·
Cc1ccc2[nH]c(-c3ccccc3)cc(=O)c2c1	?	1.03µM*	i	-17.2%	-18.9%	0.731µM*
O=c1c(Br)c(N2CCCC2)cnn1-c1ccccc1	-3.4%	0.4%	i	9.0%	25.6%	10.7%
COc1ccc(NC(=O)Nc2cc(NC(=O)Nc3ccc(OC)cc3)c(C)nc2C)cc1	-11.5%	18.4%	i	-2.5%	-0.6%	15.3%
O=C(c1cn(-c2ccccc2)nc1-c1cccs1)N1CCN(c2ccccc2)CC1	-0.8%	7.08µM*	i	13.2%	5.0%	?
CC(NC(=O)Nc1ccc(Cl)c(Cl)c1)C(c1ccccc1)N1CCOCC1 (stereo unspecified)	?	?	?	?	-51.4%	23.1µM*
NC(=O)c1sc2nc3c(c(-c4ccco4)c2c1N)CCCC3	?	4.8%	i	·	-20.6%	7.6%
CCc1ccc(CNC(=O)Cc2ccc(NC(=O)C3=C(C)OCCS3)cc2)cc1	?	1.3µM*	i	7.0%	-8.4%	0.82µM*
CCNC(=O)COc1ccc(/C=C2\COc3ccccc3C2=O)cc1OC	?	25.9µM*	?	?	-24.2%	?
O=C(/C=C/c1ccccc1)Oc1cccc2cccnc12	3.98µM*	3.1%	i	·	3.98µM*	11.0%
Cc1ccc(C(=O)COC(=O)c2cc(-c3ccccc3)nc3ccccc23)cc1C	3.9%	·	i	7.1%	-16.0%	·
Cc1cn([C@@H]2O[C@H](CO)[C@@H](O)[C@H]2F)c(=O)[nH]c1=O	·	·	i	8.5%	·	·
CC1(C)Cc2nc3sc4c(=O)n(CC(=O)NCc5ccccc5)cnc4c3cc2CO1	14.9%	3.55µM*	?	8.7%	4.4%	8.91µM*
CCc1cccc2sc(N3CCN(C(=O)C4CC4)CC3)nc12	-29.5%	·	·	·	-37.2%	·
CCOC(=O)c1nnn(CC(=O)NC(=O)Nc2cccc(CC)c2)c1C(=O)OCC	?	4.4%	i	2.5%	11.2µM*!	-0.9%
COc1cccc(-c2nnc(Nc3nc4c(F)cccc4s3)o2)c1	?	6.31µM*	i	-27.7%	-34.9%	7.94µM*
Cc1ccc(C)c(CSc2nc(-c3ccccc3F)nc3c2Cc2c(CO)cnc(C)c2O3)c1	-4.2%	·	i	8.9%	-1.6%	·

Screening results (PubChem)
